Compound activity: PubChem BioAssay, National Center for Advancing Translational Sciences (NCATS)
Most compounds without a hit are left out; they make up all but 10% or so of the library.
CCT modulator = modulators of cytosolic chaperonin (CCT/TRiC) activity; purified chaperonin ATPase assay, HTRF ADP detection, 30 min; activity change, % (test concentration not listed), hits read low; hit rate 0.3% among 360,000; AID 651819; in the data active means activity change below about -30%
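We incubate TRiC, 40 or 20 nM final, with library compounds at 76 uM and 10 uM ATP for 30 min at 37 °C. ADP formed is detected with Transcreener HTRF reagents after 30 min at room temperature.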
PLK1 PBD inh = inhibitors of human PLK1 polo-box domain binding. P53350. Plk1 PBD binding of FITC phosphopeptide, fluorescence polarization. Potency, µM, actives largely listed as inhibitors. hit rate 2.8% among 360,000; further: series mostly up to about 57 µM; nearly all actives have a fitted effect of over 65% in size
Target sequence (P53350 whole entry, looked up, the tested form may be a part): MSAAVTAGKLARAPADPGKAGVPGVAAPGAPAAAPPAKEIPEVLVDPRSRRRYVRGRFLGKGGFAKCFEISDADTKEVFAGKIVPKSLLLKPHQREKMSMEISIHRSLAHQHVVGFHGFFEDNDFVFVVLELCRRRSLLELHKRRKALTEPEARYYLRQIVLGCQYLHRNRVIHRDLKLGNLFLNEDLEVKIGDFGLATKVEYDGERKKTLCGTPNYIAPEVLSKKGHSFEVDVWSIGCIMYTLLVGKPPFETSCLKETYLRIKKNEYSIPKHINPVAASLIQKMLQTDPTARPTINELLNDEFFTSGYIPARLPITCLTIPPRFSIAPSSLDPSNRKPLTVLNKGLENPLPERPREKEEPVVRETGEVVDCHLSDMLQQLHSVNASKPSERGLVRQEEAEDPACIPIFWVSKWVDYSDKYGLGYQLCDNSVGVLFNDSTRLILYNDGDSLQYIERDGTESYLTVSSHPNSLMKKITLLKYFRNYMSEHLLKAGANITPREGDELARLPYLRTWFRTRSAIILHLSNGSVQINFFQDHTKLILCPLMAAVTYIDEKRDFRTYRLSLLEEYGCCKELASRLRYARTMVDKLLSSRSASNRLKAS
Sfp inh = blocks B. subtilis Sfp PPTase activity; Biochemical Sfp PPTase activity, qHTS; Potency, µM, hits mostly inhibitors; hit rate 3.5% among 310,000; AID 1490;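 further: the enzyme is Sfp with the accession as filed and its product quenches rhodamine fluorescence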
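Buffer: 50 mM Hepes-Na pH 7.6, 10 mM MgCl2, 0.01% Nonidet P-40, 0.01% BSA. Enzyme 15 nM, pre-exposed to compound 15 min; substrates then added and fluorescence change tracked over 30 min.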
VDR inh = vitamin D3 receptor (human) inhibition; VDR-SRC2-3 peptide fluorescence polarization, 2 h; Potency, µM, actives largely listed as inhibitors; hit rate 0.93% among 400,000
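VDR–SRC2-3 interaction, FP format. Cmpds 23 nl via pintool, brief spin, 2 h ambient incubation.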
MmCpn inh = blocks the Methanococcus maripaludis chaperonin Mm-Cpn; Potency, µM (series often up to 76.9 µM), hits mostly inhibitors; AID 504842; purified Mm-Cpn ATPase, ADP Transcreener TR-FRET; hit rate 0.031% among 330,000; further: nearly all actives have a fitted effect of over 80% in size
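Inhibition of chaperonin ATP hydrolysis is measured as reduced ADP production, detected by competitive TR-FRET in which signal falls with ADP. Final enzyme 25 nM and ATP 10 uM, reacted 30 min at 37°C.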
G9a inh = G9a (human) methyltransferase inhibition; Q96KQ7; G9a H3K9 monomethylation, AlphaScreen, 2 h; Potency, µM (top dose mostly 102 µM), usual class: inhibitors; hit rate 8.8% among 350,000; AID 504332; further: nearly all actives have a fitted effect of over 75% in size
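Quantitative HTS format: methyltransferase activity on a biotin-tagged H3K9 peptide is measured by AlphaScreen, using a rabbit anti-monomethyl-H3K9 antibody with streptavidin donor and anti-IgG acceptor beads. Final levels are 20 nM enzyme, 500 nM peptide, 20 uM SAM; 2 h RT.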
VDR confirm = inhibits human vitamin D receptor, primary hit validation. shares compounds with VDR inh. VDR-coactivator inhibition assay, qHTS confirmation. Potency, µM, usual class: inhibitors. hit rate 89% among 840
VDR FP = blocks human VDR-coactivator binding in fluorescein assay; hit rate 48% among 840; shares compounds with VDR inh; VDR-coactivator binding, fluorescein fluorescence polarization; AID 602200; Potency, µM (doses to about 57.1 µM), actives largely listed as inhibitors
VDR bla reporter = confirmation of human vitamin D receptor inhibitors in reporter cells; shares compounds with VDR inh; VDR beta-lactamase reporter cells, FRET ratio; cells co-treated with VDR agonist LG190178; Potency, µM (highest dose often 46.1 µM), most hits filed as inhibitors; hit rate 23% among 840; AID 602202
VDR viability = cytotoxic in counter-screen for VDR inhibitors. shares compounds with VDR inh. cytotoxicity counter-screen, cell viability, qHTS. Potency, µM (titrated, usually from 48.3 µM), usual class: cytotoxic. hit rate 18% among 840. AID 602204; further: nearly all actives have a fitted effect of over 75% in size
TbPYK confirm = confirmation of Trypanosoma brucei pyruvate kinase inhibitors. shares compounds with PLK1 PBD inh. recombinant TbPYK, Kinase-Glo ATP luminescence. Potency, µM (highest dose often 76.9 µM), most hits filed as inhibitors. hit rate 67% among 890. AID 720569; further: nearly all actives have a fitted effect of over 70% in size
TbPYK orthogonal = orthogonal confirmation of Trypanosoma brucei pyruvate kinase inhibitors. recombinant TbPYK, ADP-Glo luminescence, 60 min. AID 720584. hit rate 62% among 890. shares compounds with PLK1 PBD inh. Potency, µM (titrated, usually from 76.9 µM), hits mostly inhibitors; further: nearly all actives have a fitted effect of over 75% in size
Large screens that a line does not name were inactive (follow-up assays come after a bar, where shown). Unless noted, the call rests on the fitted dose curve; in most records, active means well fitted curve in the direction sought with a large enough effect; inconclusive means small, poorly fitted or top-dose-only effect, or another doubt; inactive means no such curve, though single readings can be large; an effect the other way counts as inactive or inconclusive.

CC(C)(C)OC(=O)N1O[C@H]2CC1[C@@H]1[C@@H]2N=NN1CCc1ccncc1	none (no result: Sfp inh, G9a inh) | TbPYK confirm 7.9µM | TbPYK orthogonal 14µM
O=[N+]([O-])c1ccccc1-c1ccc(C(=S)N2CCCC2)o1	PLK1 PBD inh 2.67µM, Sfp inh 7.94µM, VDR inh 39.8µM, G9a inh 10µM | VDR confirm 21.2 | VDR FP inconclusive | VDR bla reporter inactive | VDR viability inactive | TbPYK confirm 17.8µM | TbPYK orthogonal 31.6µM
Cc1cccc(C(=O)Oc2csc(=S)n2C(=O)c2cccc(C)c2)c1	PLK1 PBD inh 4.74µM, Sfp inh 44.7µM, VDR inh inconclusive, G9a inh 1.58µM | VDR confirm 8.91 | VDR FP 2.82µM | VDR bla reporter inactive | VDR viability inactive | TbPYK confirm 1.26µM | TbPYK orthogonal 2.51µM
NS(=O)(=O)c1ccc(N=Nc2c[nH]c(=O)c(O)c2)cc1	PLK1 PBD inh inconclusive, Sfp inh 45µM, VDR inh inconclusive, G9a inh 11µM | TbPYK confirm inconclusive | TbPYK orthogonal inactive
O=S1(=O)C=C(Sc2nnc(-c3ccccc3)o2)c2ccccc21	PLK1 PBD inh 1.89µM, Sfp inh 15.8µM, VDR inh inconclusive, MmCpn inh inconclusive | VDR confirm 2.24 | VDR FP 1.58µM | VDR bla reporter inconclusive | VDR viability 11.9µM | TbPYK confirm 20µM | TbPYK orthogonal 22.4µM
Cc1cn(C)c(CC(=O)NCc2cccc(Cl)c2)c1C(=O)O	none (no result: CCT modulator, PLK1 PBD inh, Sfp inh, MmCpn inh)
Cc1nc(-c2ccc(C(=O)N3CCCC3)cc2)cs1	none | TbPYK confirm inconclusive | TbPYK orthogonal inactive
CCC1(CC)NC(=O)N(CC(=O)Nc2sc3c(c2C(N)=O)CCC3)C1=O	none
CC1(C)Cc2c(c(N3CCOCC3)nc3sc(C(=O)Nc4cccc(Cl)c4)c(N)c23)CO1	PLK1 PBD inh inconclusive, Sfp inh 44.7µM, G9a inh 79.4µM | TbPYK confirm 1.12µM | TbPYK orthogonal 3.55µM
O=C1C=C(c2ccccc2)C(=O)N1Nc1ccccc1	PLK1 PBD inh 8.44µM, Sfp inh 10µM, VDR inh inconclusive, G9a inh 8.91µM | VDR confirm 5.62 | VDR FP 7.94µM | VDR bla reporter 20.6µM | VDR viability inconclusive | TbPYK confirm 15.8µM | TbPYK orthogonal 25.1µM
CC[C@H](C)[C@H](NC(=O)[C@H](Cc1ccc(O)cc1)NC(=O)CNC(=O)[C@@H]1CCCN1C(=O)[C@H](CC(=O)O)NC(=O)[C@@H](N)CS)C(=O)NCC(=O)N[C@@H](CO)C(=O)N[C@@H](CCCN=C(N)N)C(N)=O	none (no result: CCT modulator, PLK1 PBD inh, MmCpn inh, G9a inh)
O=C1c2ccccc2C(=O)N1c1ccc2ncccc2c1	none (no result: CCT modulator, PLK1 PBD inh, Sfp inh, MmCpn inh, G9a inh)
COc1ccc(Cn2c(=S)[nH]c3ccsc3c2=O)cc1	G9a inh 8.9µM | TbPYK confirm 5µM | TbPYK orthogonal 5.6µM
CS(=O)(=O)N1CCN(c2ccc([N+](=O)[O-])cc2C(F)(F)F)CC1	VDR inh inconclusive | TbPYK confirm inconclusive | TbPYK orthogonal inconclusive
CC1(C)CC(=O)C(C(C2=C(O)CC(C)(C)CC2=O)c2ccc(Br)s2)C(=O)C1 (stereo not given)	PLK1 PBD inh 1.89µM, Sfp inh 20µM, VDR inh 10µM, G9a inh inconclusive | VDR confirm 4.23 | VDR FP 2.82µM | VDR bla reporter inactive | VDR viability inconclusive | TbPYK confirm 14.1µM | TbPYK orthogonal 28.2µM
COc1ccc(-c2noc(-c3cccc(OC)c3OC)n2)cc1	none (no result: CCT modulator, PLK1 PBD inh, Sfp inh, MmCpn inh)
CCCN(CCC)S(=O)(=O)c1ccc(Cl)c([N+](=O)[O-])c1	G9a inh inconclusive
O=C(Nc1nc2ccc(S(=O)(=O)N3CCCC3)cc2s1)c1ccccn1	G9a inh 13µM | TbPYK confirm inconclusive | TbPYK orthogonal inconclusive
CCOc1cccc(C(=O)Nc2c(C(=O)c3ccc(OC)cc3)oc3ccccc23)c1	none (no result: CCT modulator, PLK1 PBD inh, Sfp inh, MmCpn inh)
COc1ccc(Cl)cc1S(=O)(=O)NCc1ccc2c(c1)CCN2C(=O)c1cccc(C)c1	none (no result: CCT modulator, PLK1 PBD inh, Sfp inh, MmCpn inh)
CC(C)(C)C1CCc2nc(NC(=O)COc3ccc(F)cc3)sc2C1 (stereo not given)	none (no result: CCT modulator, PLK1 PBD inh, Sfp inh, MmCpn inh)
COc1ccc(N2CCN(C(=O)c3c(Cl)cnn3C)CC2)cc1	none
COc1cc(C2CC(=O)N3CN(Cc4ccco4)CSC3=C2C#N)ccc1OCc1ccccc1 (stereo not given)	PLK1 PBD inh inconclusive, Sfp inh 3.55µM, VDR inh inconclusive, G9a inh 1.26µM | TbPYK confirm inconclusive | TbPYK orthogonal 1µM
Cc1cc(C)c2cc(CN(CCN3CCCC3)C(=O)Nc3ccc(F)cc3)c(=O)[nH]c2c1	G9a inh inconclusive
COc1ccc(-n2nc(C(=O)Nc3ccc(C(C)=O)cc3)nc2-c2ccccc2)cc1	G9a inh inconclusive (no result: CCT modulator, PLK1 PBD inh, Sfp inh, MmCpn inh)
C[C@@H]1Nc2ccc(Cl)cc2S(=O)(=O)N1	none (no result: CCT modulator, PLK1 PBD inh, MmCpn inh, G9a inh)
CC1=NOC(=O)/C1=C\c1ccc(-c2ccccc2Br)o1	PLK1 PBD inh 0.423µM, Sfp inh 56.2µM, VDR inh 12.6µM, MmCpn inh inconclusive, G9a inh 7.08µM | VDR confirm 9.47 | VDR FP inconclusive | VDR bla reporter inconclusive | VDR viability inconclusive | TbPYK confirm inconclusive | TbPYK orthogonal inactive
O=C(O)/C=C/C(=O)c1ccc2c(c1)NC(=O)CO2	PLK1 PBD inh inconclusive, Sfp inh 8.91µM, VDR inh 22.4µM, G9a inh 3.16µM | VDR confirm 9.47 | VDR FP inconclusive | VDR bla reporter inactive | VDR viability inactive | TbPYK confirm 15.8µM | TbPYK orthogonal 15.8µM
CCc1ccc(NC(=O)CSc2nc(-c3ccccc3Cl)nc3c2Cc2c(CO)cnc(C)c2O3)cc1	none (no result: CCT modulator, PLK1 PBD inh, Sfp inh, MmCpn inh)
CCC1CCc2nc3sc(C(=O)Nc4ccc(C)cc4C)c(N)c3cc2C1 (stereo not given)	none (no result: CCT modulator, PLK1 PBD inh, Sfp inh, MmCpn inh)
